The whole screen tested about 11,000 compounds, of which about 310 (2.8%) were called active. This is one part of a sample in which actives are shown more often than they occur. No stated cut-off is given here; in the data, active means activity change below about -85%; inactive means the rest.
Test system: intestinal alkaline phosphatase [Mus musculus]
Assay: mouse intestinal phosphatase enzyme activation – biochemical, luminescence, single concentration, confirmation (AID 434970)
Settings: purified mouse IAP, CDP-Star luminescence, 30 min, at 10 µM; activation factor: measured here: IAP activation factor, stronger effect = higher value; activity change, negative = activation: stronger effect = lower value

Row | SMILES | activation factor | activity change, negative = activation
1 | CCOC(=O)C1=CN(Cc2cccc(F)c2)S(=O)(=O)NC1c1ccc(F)c(Cl)c1 (stereo unspecified) | 0.881 | 11.9% (inactive)
2 | COc1ccc2c(c1)[nH]c1c(=O)n(CCc3cnc[nH]3)cnc12 | 1.02 | -1.9% (inactive)
3 | COc1cc(NC(=O)c2ccccc2)cc(OC)c1 | 0.99 | 0.95% (inactive)
4 | Cn1nc(OCc2ccccc2)ccc1=O | 0.947 | 5.35% (inactive)
5 | Cc1cc(C)cc(NC(=O)Nc2ccc3c(c2)N(C)C(=O)CS3)c1 | 2.54 | -154% (active)
6 | CCCC1C2C(=O)N(c3ccccc3OCC)C(=O)C2ON1c1ccccc1 (stereo unspecified) | 1.1 | -9.6% (inactive)
7 | O=C(Nc1cccn(Cc2ccccc2)c1=O)NC1CCCCC1 | 0.945 | 5.5% (inactive)
8 | Cc1cc(NC(=O)Nc2cc(C)nn2-c2ccccc2)n(-c2ccccc2)n1 | 0.992 | 0.75% (inactive)
9 | CCCNC(=O)c1csc2c1CCCCC2 | 0.955 | 4.55% (inactive)
10 | Cc1ccc(-c2nnn(CC(=O)N3CCCc4ccccc43)n2)cc1 | 1.06 | -6.35% (inactive)
11 | Cc1cccc(NC(=O)CC2NC3CCCCC3NC2=O)c1 (stereo unspecified) | 0.974 | 2.55% (inactive)
12 | C[C@H](CO)N1C[C@H](C)[C@@H](CN(C)C(=O)NC2CCCCC2)Oc2ccc(NC(=O)Nc3ccccc3)cc2C1=O | 2 | -99.6% (active)
13 | Cc1ccccc1OCC(=O)OC(C)CN1CCN(C)CC1 (stereo unspecified) | 0.998 | 0.2% (inactive)
14 | COC(=O)c1ccc(NC(=S)NC2CCc3ccccc32)cc1 (stereo unspecified) | 1.51 | -50.8% (inactive)
15 | CN(C)S(=O)(=O)Oc1cccc(C(=O)Nc2ccc(Cl)c(Cl)c2)c1 | 0.948 | 5.2% (inactive)
16 | CC[C@]12c3[nH]c4ccc(Cl)cc4c3CCN1C(=O)[C@@H](CC(=O)NCCC1=CCCCC1)C[C@@H]2C(=O)N1CCN(C(=O)c2ccco2)CC1 | 1.08 | -8.45% (inactive)
17 | CCCN1CCN(C(=O)c2cn(CC(C)C)c(=O)c3cc(OC)c(OC)cc23)CC1 | 1.04 | -4.4% (inactive)
18 | CCn1c(SCC(=O)Nc2nccs2)nnc1-c1cc2cccc(OC)c2o1 | 0.881 | 11.9% (inactive)
19 | Cc1ccc(Cl)cc1NC(=S)NCCCSC1CCCCC1 | 1.29 | -28.8% (inactive)
20 | CCOC(=O)c1sc(N=NC2=C(O)CCCC2=O)c(C(=O)OCC)c1C | 0.794 | 20.6% (inactive)
21 | COc1ccc(CN2C3CCCC2CC(NC(=O)Nc2ccccc2C)C3)cc1 (stereo unspecified) | 2.43 | -143% (active)
22 | N#CCCn1c(=S)[nH]c2ccccc21 | 0.98 | 2% (inactive)

Row | SMILES | activation factor | activity change, negative = activation
23 | COc1ccc(S(=O)(=O)N(C)C[C@H]2Oc3ccc(NC(=O)Nc4ccccc4)cc3C(=O)N([C@H](C)CO)C[C@@H]2C)cc1 | 2.15 | -115% (active)
24 | Cc1ccc(S(=O)(=O)N2CCC(C(=O)Nc3ccc(S(=O)(=O)N4CCCC4)cc3)CC2)cc1C | 2.22 | -122% (active)
25 | O=C(CSc1nnc(C2CC2)n1Cc1ccccc1)N1CCN(S(=O)(=O)c2ccccc2)CC1 | 1.04 | -4.25% (inactive)
26 | Cc1nn(C)c(C)c1NC(=O)Nc1ccc(Cl)c(Cl)c1 | 1.62 | -62.2% (inactive)
27 | Cc1cnc(-c2nnc(N(C)C(=O)C3CCOC3)s2)cn1 (stereo unspecified) | 0.996 | 0.45% (inactive)
28 | COC(=O)c1cn(NC(=O)C2CCCO2)c(=O)c2ccccc12 (stereo unspecified) | 1.03 | -3.3% (inactive)
29 | COc1ccccc1NC(=S)NCCC(c1ccccc1)c1ccccc1 | 1.39 | -38.9% (inactive)
30 | O=C(NCc1ccc2c(c1)OCO2)C1CCCN1C(=O)Nc1cccc(Cl)c1 (stereo unspecified) | 1.03 | -2.95% (inactive)
31 | O=C(NCc1csc2ccccc12)Nc1cc(Cl)cc(Cl)c1 | 2.45 | -145% (active)
32 | CC(=O)OC(C(=O)NC1CCCCC1)c1cccc(C)c1 (stereo unspecified) | 1.04 | -4.4% (inactive)
33 | C#CCOCCOCCOCCNc1nc(N2CCN(C(=O)CCCCCCCCCCNC(=O)Cn3cc(C[C@@H](C)O)nn3)CC2)nc(N2CCN(C(=O)CCCCCCCCCCNC(=O)[C@H](CCCN=C(N)N)n3cc(C[C@@H](C)CC)nn3)CC2)n1 | 5.68 | -468% (active)
34 | CCCOc1ccc(C(=O)NCCO)cc1 | 1.01 | -1.1% (inactive)
35 | Cc1cc(C)cc(NC(=O)Nc2cc(S(=O)(=O)N(C)C)ccc2C)c1 | 3.43 | -243% (active)
36 | Cc1ccc(N=C2NC(=O)CS2)cc1 | 0.925 | 7.5% (inactive)
37 | CC1(C)CC(=O)C2=C(C1)NC(=O)CC2C(=O)NCc1ccc(F)cc1 (stereo unspecified) | 1.3 | -29.9% (inactive)
38 | OC[C@@H]1CC[C@@H](Cc2ccc(-c3ccccc3)cc2)O1 | 1.07 | -7.05% (inactive)
39 | COc1ccc(COC(=O)Nc2cc3c(C(F)(F)F)nn(C)c3s2)cc1 | 1.23 | -23.1% (inactive)
40 | O=C(Nc1cccc(S(=O)(=O)N2CCCCC2)c1)Nc1ccc(Cl)cc1Cl | 4.41 | -341% (active)
41 | CC1CCCN(C(=O)C2(NC(=O)Nc3cccc(F)c3)CCCCC2)C1 (stereo unspecified) | 1.81 | -81.1% (inactive)
42 | COc1ccc(C(=O)O)cc1S(=O)(=O)Nc1cccc(C)c1 | 0.988 | 1.25% (inactive)
43 | COc1cccc(N/C(C)=C/C(=O)c2ccc(Br)cc2)c1 | 1 | -0.05% (inactive)

— PubChem BioAssay AID434970 (Sanford-Burnham Center for Chemical Genomics, 2010)
